Screening data (PubChem BioAssay)
ATXN viability: cell viability loss in ATXN counter-screen; S2 cells (HEK-293 line with an ATXN2-luciferase reporter) viability, CellTiter-Fluor protease fluorescence, 24 h; Potency, µM (top dose mostly 56.7 µM), hits mostly cytotoxic; 400,000 tested, 0.49% active; AID 651635; also: nearly all actives have a fitted effect of over 40% in size
Nrf2 block: inhibitors of Nrf2 signaling; 360,000 tested, 2.1% active; Potency, µM (titrated, usually from 46 µM), for the others: top-dose activity change, negative = inhibition, most hits filed as inhibitors; AID 504444; A549 ARE-Fluc reporter, luciferase luminescence, 18-24 h; also: % is scaled to controls: 0 for no effect and ±100 for the full control effect; nearly all actives have a fitted effect of over 60% in size
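A549 ARE_Fluc cells, 5000/well, 5% FBS OPTI-MEM; compounds in dose-response, 18-24 h at 37 °C/5% CO2; CellTiter-Fluor viability read (Ex 405/Em 525), then BugLite luciferase luminescence = Nrf2 activity.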
HepG2 viability: HepG2 cytotoxicity, counter-screen for TGF-b inhibitors | 410,000 tested, 0.76% active | Potency, µM (top dose mostly 46.1 µM), inactives show at the top dose activity change, negative = cytotoxicity, most hits filed as cytotoxic | HepG2 CAGA-GFP viability, ATP luminescence, 18 h
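HepG2 CAGA-GFP cells (1000/well, DMEM with 1% FBS) received compound, then TGF-beta at 500 pg/mL final, and were incubated 18 hours at 37 degrees C. Viability was read by CellTiter-Glo luminescence. Media-only wells were set as complete cell-killing and DMSO as no toxicity.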
TGFb SMAD3 inh: TGF-b pathway inhibition | Potency, µM (doses to about 46.1 µM), without a hit: at the top dose activity, negative = inhibition, most hits filed as inhibitors | HepG2 CAGA-GFP TGF-b/SMAD3 reporter, GFP fluorescence, 18 h; TGF-beta stimulated, 500 pg/mL final | 410,000 tested, 1.2% active; also: % is scaled to controls: 0 for no effect and ±100 for the full control effect; nearly all actives have a fitted effect of over 65% in size
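HEPG2 CAGA-GFP reporter cells (1000/well, DMEM with 1% FBS) received compounds, then recombinant TGF-beta at 500 pg/mL final for 18 hours at 37 degrees C. Per-cell GFP summed per well was normalised to unstimulated and stimulated DMSO controls before curve fitting.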
A549 viability: kills or reduces viability of A549 cells in Nrf2 counter-screen; Potency, µM (titrated, usually from 46 µM), inactives show at the top dose activity change, negative = cytotoxicity, actives largely listed as inhibitors; AID 504648; 390,000 tested, 0.16% active; A549 ARE-Fluc cells, CellTiter-Fluor viability, 18-24 h; also: % is scaled to controls: 0 for no effect and ±100 for the full control effect
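A549 ARE_Fluc cells in 5% FBS OPTI-MEM were exposed to compounds in concentration-response for 18-24 h at 37 deg C. Viability was read by CellTiter-Fluor fluorescence (Ex 405/Em 525) after 30 min, before the luciferase read.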
ATXN2 expr inh: reduces ATXN2 reporter expression in HEK-293 cells | 360,000 tested, 0.72% active | HEK-293 ATXN2-luciferase reporter, luminescence, 24 h | Potency, µM (top dose mostly 57 µM), without a hit: at the highest dose activity change, negative = inhibition, actives largely listed as inhibitors; also: % is scaled to controls: 0 for no effect and ±100 for the full control effect; nearly all actives have a fitted effect of over 55% in size
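qHTS (up to 57 uM final) was run with 24 h compound exposure of reporter cells at 37 °C. Each well was multiplexed: SteadyGlo luminescence measured ATXN2-luciferase expression after a fluorogenic Gly-Phe-AFC viability readout (25 uM final).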
* marks the source's active call; other numbers are inactive results; i = inactive; ? = inconclusive; . = no result shown; ! = repeats disagree; [ ] = dose if it differs, or a comment. Shown are actives, neighbours in structure and some others; about 3.8% of the full set was active somewhere. Calls follow the shape of the dose curve; as a rule, active = well fitted curve in the direction sought with a large enough effect; inconclusive = small, poorly fitted or top-dose-only effect, or another doubt; inactive = no such curve, though single readings can be large; an effect the other way counts as inactive or inconclusive. Potency is read from the fitted curve at half-maximal effect.

SMILES	ATXN viability	Nrf2 block	HepG2 viability	TGFb SMAD3 inh	A549 viability	ATXN2 expr inh
COc1ccc(COCC(O)CN2CCC(CN3C(=O)c4cccc5cccc(c45)C3=O)CC2)cc1OC (stereo unspecified)	?	-4%	-2%	-21%	-21%	-28%
COc1cccc(C2c3c(ncn(-c4cccc(C)c4)c3=N)Oc3ccc4ccccc4c32)c1 (stereo unspecified)	.	4%	.	.	-2%	.
O=C(CN(C(=O)c1csnn1)c1ccccc1C(F)(F)F)NC1CCCCC1	i	-7%	-3%	8%	-3%	-11%
COc1cc(/C=C2\CC/C(=C\c3cc(OC)c(OC)c(OC)c3)C2=O)cc(OC)c1OC	i	-14%	8%	?	-1%	-33%
O=C(NNC(=S)Nc1ccc(Cl)cc1Cl)C1CC1	i	11%	1%	-9%	-5%	22%
COc1cc(NC(=O)c2nn(C)c3c2COc2ccccc2-3)cc(OC)c1OC	.	?	-27%	-19%	-1%	.
Cn1nc(C(=O)N2CCN(S(=O)(=O)c3ccc(Cl)cc3)CC2)c2ccccc2c1=O	i	23µM*	-21%	?	-8%	-4%
CC1CN(c2ccc([N+](=O)[O-])c(NCCOc3ccccc3)c2)CC(C)N1 (stereo unspecified)	?	2%	-58%	?	5%	?
O=C(Nc1ccnn1C1CCN(C2CCOCC2)CC1)c1cccc(F)c1	i	0%	8%	9%	3%	-6%
COc1cc(/C=N/NC(=O)c2cccnc2)ccc1OC(=O)c1ccco1	i	1%	-12%	18%	3%[1.84 µM]	1%
CCCCCCn1c(N2CCN(c3ccccc3)CC2)nc2c1c(=O)n(C)c(=O)n2C	?	23µM*	-20%	8%	?	-25%
CC(C)(C)n1ncc2c(=O)n(Cc3c(F)ccc(Cl)c3Cl)cnc21	.	.	-5%	7%	.	.
COc1ccc(N2CCN(c3ccc(S(=O)(=O)N(C(C)C)C(C)C)cn3)CC2)cc1	i	-2%	-13%	-3%	2%	-21%
Cc1ccc(C(=O)NCC(=O)N2CCN(c3ccccc3O)CC2)s1	i	.	-1%	-2%	.	.
CN(C)S(=O)(=O)c1ccc(S(=O)(=O)Nc2ccc3c(c2)oc2ccccc23)cc1	i	?	-34%	11µM*	-29%	-5%
CC(C)(C)N(Cc1ccc2c(c1)OCO2)C(=O)/C=C\S(=O)c1ccccc1 (stereo unspecified)	?	?	18µM*	11µM*	0%	16µM*
Cc1nnc(NC(=O)c2ccc(S(=O)(=O)N(C)Cc3ccccc3)cc2)o1	?	18µM*	-21%	-11%	-23%	-29%
O=C(Nc1ccc(F)cc1)c1ccc(S(=O)(=O)NCC2CCCO2)cc1 (stereo unspecified)	i	23µM*	-8%	-3%	23µM*	-8%
Cc1cc(C)nc(OC(C(=O)O)C(OCc2ccccc2)(c2ccccc2)c2ccccc2)n1 (stereo unspecified)	i	?	-49%	-28%	-9%	.
Cc1ccc(NC(=O)NC(=O)CN2CCC(C(N)=O)CC2)c(C)c1	i	?	1%	-3%	5%	35%
O=[N+]([O-])c1c(Nc2ccccc2O)cc(Cl)c2nonc12	13µM*	1%	10µM*	4µM*	?	13µM*
COc1ccc(NC(=O)C2CCCN(c3nnc(C)c4c(C)n(-c5ccccc5)nc34)C2)cc1Cl (stereo unspecified)	11µM*	?	18µM*	16µM*	-17%	13µM*
Cc1ccc(SC(C)C(=O)Nc2ccncc2)cc1 (stereo unspecified)	i	13µM*	7%	-2%	-1%	-11%
Cc1ccc(NC(=O)/C(=C/c2cccc([N+](=O)[O-])c2)NC(=O)C2CCCCC2)c(C)c1	i	9.2µM*	2%	?	-20%	-29%
CC1(C(=O)Nc2ccc(Cl)c(Cl)c2)CCN1C(=O)C1CCCCC1 (stereo unspecified)	i	.	-13%	-20%	.	1%
SMILES	ATXN viability	Nrf2 block	HepG2 viability	TGFb SMAD3 inh	A549 viability	ATXN2 expr inh
COc1cc2[nH]c(=O)n(CCCC(=O)N3CC=C(c4ccccc4)CC3)c(=O)c2cc1OC	i	-8%	-6%	?	9%	-9%
CC(=O)N1CCN(c2ccc(S(=O)(=O)N3CCOCC3)cc2[N+](=O)[O-])CC1	i	1%	2%	7%	3%	-8%
O=c1[nH]c(=S)[nH]cc1Oc1ccccc1	i	0%	6%	-2%	0%	-5%
Cc1oc(-c2cccc(Cl)c2)nc1Cn1c(SCc2ccccc2F)nc2ccncc21	i	?	-13%	?	-6%	4%
CCOC(=O)C1(CCOC)CCN(Cc2nc(C(C)C)cs2)CC1	i	22%	-13%	18%	5%	4%
COc1cccc(CNC(=O)CN2C(=O)N(c3c(C)cccc3C)S(=O)(=O)c3ccccc32)c1OC	i	.	-32%	0%	-10%	-7%
Cc1ccc(C)c(Nc2nc(-c3ccccc3)c3cc(Br)ccc3n2)c1	i	-3%	-17%	0%	2%	-16%
Cc1ccc(NC(=O)Nc2cccnc2)cc1NC(=O)Nc1cccnc1	?	18µM*	17%	-8%	-16%	.
O=C(N/N=C/c1cccc(O)c1)c1ccc2c(c1)OCCO2	i	0.41µM*	14%	26%	1%	.
COc1cc(C=C2CCC/C(=C\c3ccc(O)c(OC)c3)C2=O)ccc1O	28µM*	.	.	.	.	16µM*
CCCc1cc(=O)[nH]c(SCC(=O)N(C)C2CCCCC2)n1	i	21%	-33%	17%	0%	.
Cc1ccccc1N(CC(=O)NCC1CCCO1)C(=O)CCC(=O)Nc1nccs1 (stereo unspecified)	i	-10%	-15%	9%	-1%	-5%
CC1CCCC(NCC(O)COC(c2ccc(F)cc2)c2ccc(F)cc2)C1C (stereo unspecified)	?	?	22µM*	?	?	?
CCCNC(=O)c1cc(S(=O)(=O)N2CCc3ccccc32)cn1C	i	12µM*	-35%	?	-12%	-19%
O=C(Nc1ccc(OCC(F)(F)C(F)F)c(C(F)(F)F)c1)c1ccc(Cl)cc1	i	?	18µM*	?	?	?
Cc1ccc(NC(=O)CN2CCSc3ccc(S(=O)(=O)N4CCCC4)cc32)cc1C	14µM*	.	0%	?	?	-33%
